Experimental data published in PubChem BioAssay (NCATS).
Inconclusive results are not listed. A call without a number means that no potency is given here. Active and inactive are the calls of the source. Unless noted, the call rests on the fitted dose curve; in most records, active means well fitted curve in the direction sought with a large enough effect; inconclusive means small, poorly fitted or top-dose-only effect, or another doubt; inactive means no such curve, though single readings can be large; an effect the other way counts as inactive or inconclusive.

How the values were obtained:
[1] = target: Rap guanine nucleotide exchange factor 4 (Homo sapiens) (UniProt Q8WZA2); assay: Confirmatory qHTS for agonist of cAMP-regulated guanine nucleotide exchange factor 4 (EPAC2) (AID 1645884);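 further: nucleotide exchange releases bodipy-GDP from Rap1 and this lowers its fluorescence; nearly all actives have a fitted effect of over 65% in size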
Chain of Rap guanine nucleotide exchange factor 4 (Homo sapiens) (Q8WZA2 whole entry, looked up): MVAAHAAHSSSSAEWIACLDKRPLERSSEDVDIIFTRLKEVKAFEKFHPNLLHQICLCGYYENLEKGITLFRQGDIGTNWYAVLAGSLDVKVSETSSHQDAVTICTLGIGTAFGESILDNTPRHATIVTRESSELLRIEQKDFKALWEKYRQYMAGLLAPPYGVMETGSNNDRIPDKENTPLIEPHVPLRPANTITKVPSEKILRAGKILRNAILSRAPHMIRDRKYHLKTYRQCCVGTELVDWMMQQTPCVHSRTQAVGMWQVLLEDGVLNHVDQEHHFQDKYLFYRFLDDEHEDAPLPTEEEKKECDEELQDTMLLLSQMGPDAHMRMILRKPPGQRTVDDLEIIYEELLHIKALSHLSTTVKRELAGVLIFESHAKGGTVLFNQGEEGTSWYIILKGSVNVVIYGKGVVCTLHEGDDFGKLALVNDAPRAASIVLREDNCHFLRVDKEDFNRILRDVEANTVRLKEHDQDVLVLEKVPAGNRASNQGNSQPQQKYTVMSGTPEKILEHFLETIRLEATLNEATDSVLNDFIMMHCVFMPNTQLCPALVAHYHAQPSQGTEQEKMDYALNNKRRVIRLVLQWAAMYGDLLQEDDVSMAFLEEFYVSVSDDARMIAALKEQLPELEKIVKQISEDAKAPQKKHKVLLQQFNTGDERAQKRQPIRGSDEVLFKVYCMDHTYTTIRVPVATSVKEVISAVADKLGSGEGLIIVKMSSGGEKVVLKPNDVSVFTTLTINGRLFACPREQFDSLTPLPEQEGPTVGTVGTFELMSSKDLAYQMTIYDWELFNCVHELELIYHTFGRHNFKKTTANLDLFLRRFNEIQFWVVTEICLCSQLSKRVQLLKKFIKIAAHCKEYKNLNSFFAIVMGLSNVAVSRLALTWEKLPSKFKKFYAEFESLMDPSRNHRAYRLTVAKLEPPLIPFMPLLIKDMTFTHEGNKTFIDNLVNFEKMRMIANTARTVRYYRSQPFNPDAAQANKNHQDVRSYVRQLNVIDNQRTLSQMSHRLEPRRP

[2] = target: Rap guanine nucleotide exchange factor 4 (Homo sapiens) (UniProt Q8WZA2); assay: Confirmatory qHTS for antagonist of cAMP-regulated guanine nucleotide exchange factor 4 (EPAC2) (AID 1645885); further: nearly all actives have a fitted effect of over 25% in size; further: potency means the concentration at half of the fitted maximal effect
[3] = target: Glutathione peroxidase 1 (Homo sapiens) (UniProt P07203); assay: Primary qHTS Assay for Inhibitors of Recombinant Selenoprotein Glutathione Peroxidase 1 (GPX1) (AID 1845191); further: nearly all actives have a fitted effect of over 65% in size
Chain of Glutathione peroxidase 1 (Homo sapiens) (P07203 whole entry, looked up): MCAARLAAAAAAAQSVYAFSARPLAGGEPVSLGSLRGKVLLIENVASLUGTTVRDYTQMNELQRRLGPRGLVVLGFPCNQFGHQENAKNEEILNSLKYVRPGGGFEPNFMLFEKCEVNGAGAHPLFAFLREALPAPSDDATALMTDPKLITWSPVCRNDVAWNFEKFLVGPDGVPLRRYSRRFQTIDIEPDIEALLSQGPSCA
Procedure, shortened: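 NADPH consumption tracked by fluorescence at 340/450 nm between t=0 and t=15 min, room temperature. Final mix: 10 nM GPX1, 100 nM glutathione reductase, 1 mM GSH, 0.5 mM NADPH, 0.5 mM cumene hydroperoxide, 0.01% BSA; 30 min compound–enzyme preincubation.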

[4] = NCATS anti-infectives library activity on HEK293 viability as a counter-qHTS vs the C. elegans viability qHTS (AID 1745854);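 further: HEK293 cells exposed to compounds for 24 hr before the viability read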
Procedure, shortened: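 Counter-screen for cytotoxicity: HEK293, 24 hr, 37C, compounds up to 41.7 uM final (a dilution series, 1:5). Readout CellTiter-Glo luminescence, 10 min RT. Digitonin control, 83.3 uM final.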

[5] = target: Phospholipid hydroperoxide glutathione peroxidase GPX4 (Homo sapiens) (UniProt P36969); assay: Primary qHTS Assay for Inhibitors of Recombinant Selenoprotein Glutathione Peroxidase 4 (GPX4) (AID 1845192); further: nearly all actives have a fitted effect of over 65% in size
Chain of Phospholipid hydroperoxide glutathione peroxidase GPX4 (Homo sapiens) (P36969 whole entry, looked up): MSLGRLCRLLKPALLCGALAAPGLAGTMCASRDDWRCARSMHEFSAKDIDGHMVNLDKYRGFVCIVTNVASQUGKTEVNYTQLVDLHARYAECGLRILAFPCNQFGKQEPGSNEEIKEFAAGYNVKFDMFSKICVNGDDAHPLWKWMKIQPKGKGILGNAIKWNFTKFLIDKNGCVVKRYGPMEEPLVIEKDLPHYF
Procedure, shortened: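 NADPH consumption followed by fluorescence at 340/450 nm, t=0 and after 15 min at room temperature. Reaction started with cumene hydroperoxide (0.5 mM final) after 30 min compound–GPX4 preincubation; final 200 nM GPX4, 100 nM GR, 1 mM GSH, 0.5 mM NADPH.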

[6] = target: Luciferin 4-monooxygenase (Photinus pyralis) (UniProt P08659); assay: Primary firefly luciferase (FLuc) qHTS assay for identification of artifact compounds. (AID 1845220); details: outcome: dose series up to 54.1 µM; further: nearly all actives have a fitted effect of over 60% in size
Procedure, shortened: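 FLuc 10 nM; luciferin 10 uM; ATP 10 uM; Tris-acetate pH 7.6, Mg-acetate 10 mM; 15 min RT preincubation; 5 min reaction; luminescence.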

[7] = Primary fluorescence-based thiol-reactive (MSTI) qHTS assay for identification of artifact compounds. (AID 1845221);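 further: thiol-reactive compounds lower the probe fluorescence signal; nearly all actives have a fitted effect of over 65% in size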
Procedure, shortened: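 A multi-concentration qHTS design tested compounds against 4 uM MSTI, pH 7.4 phosphate-buffered saline. Plates were protected from light for 1 h at room temperature before imaging fluorescence.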

[8] = target: Catechol O-methyltransferase (Homo sapiens) (UniProt P21964); assay: Confirmatory Screen for Target Class Profiling of Small Molecule Inhibitors of Methyltransferases (AID 1745852; calls by dose curve; further: potency means the concentration at half of the fitted maximal effect); details: MTase-Glo luminescence, SAH detection, recombinant enzyme; measured here: COMT max response; stronger effect = lower value
Chain of Catechol O-methyltransferase (Homo sapiens) (P21964 whole entry, looked up): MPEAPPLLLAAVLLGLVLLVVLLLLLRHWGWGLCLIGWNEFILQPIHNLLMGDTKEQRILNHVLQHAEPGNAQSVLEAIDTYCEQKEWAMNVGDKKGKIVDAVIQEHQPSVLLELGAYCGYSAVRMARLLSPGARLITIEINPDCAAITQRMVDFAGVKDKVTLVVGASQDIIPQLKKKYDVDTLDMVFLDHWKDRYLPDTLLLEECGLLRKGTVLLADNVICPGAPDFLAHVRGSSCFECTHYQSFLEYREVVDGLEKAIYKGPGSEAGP

[9] = target: Guanidinoacetate N-methyltransferase (Homo sapiens) (UniProt Q14353); assay: as above; details: MTase-Glo luminescence, SAH detection, recombinant enzyme; activity change, negative = inhibition: at 57.3 µM (top of the series)
[10] = target: Nicotinamide N-methyltransferase (Homo sapiens) (UniProt P40261); assay: as above; details: MTase-Glo luminescence, SAH detection, recombinant enzyme; measured here: NNMT max response; stronger effect = lower value
Chain of Nicotinamide N-methyltransferase (Homo sapiens) (P40261 whole entry, looked up): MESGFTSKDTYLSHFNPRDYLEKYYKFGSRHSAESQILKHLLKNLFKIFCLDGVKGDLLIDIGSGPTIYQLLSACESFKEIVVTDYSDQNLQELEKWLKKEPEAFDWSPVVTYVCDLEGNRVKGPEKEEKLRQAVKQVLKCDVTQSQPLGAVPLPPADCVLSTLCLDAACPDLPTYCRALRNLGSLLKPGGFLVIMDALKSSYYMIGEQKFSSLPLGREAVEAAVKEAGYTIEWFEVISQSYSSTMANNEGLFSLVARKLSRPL

[11] = target: Phenylethanolamine N-methyltransferase (Homo sapiens) (UniProt P11086); assay: as above; details: MTase-Glo luminescence, SAH detection, recombinant enzyme; measured here: PNMT max response; stronger effect = lower value
Chain of Phenylethanolamine N-methyltransferase (Homo sapiens) (P11086 whole entry, looked up): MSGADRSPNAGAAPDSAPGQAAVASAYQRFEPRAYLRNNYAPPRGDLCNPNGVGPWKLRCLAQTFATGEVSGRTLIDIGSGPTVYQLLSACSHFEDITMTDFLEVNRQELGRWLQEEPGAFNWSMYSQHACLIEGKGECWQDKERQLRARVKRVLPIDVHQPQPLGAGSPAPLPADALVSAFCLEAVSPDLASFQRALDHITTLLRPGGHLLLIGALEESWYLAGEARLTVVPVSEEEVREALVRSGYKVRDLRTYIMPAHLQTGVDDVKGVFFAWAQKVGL

[12] = NCATS anti-infectives library activity on the primary C. elegans qHTS viability assay (AID 1745855; calls by dose curve)
Procedure, shortened: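 GFP read-out by 488 nm laser cytometry at day 0, 3 and 7, gated on object perimeter, area and peak intensity, scored viability of PE254-GFP-FLuc worms exposed to compound in S medium with bacterial capsules at 21 °C.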

[13] = target: Metallo-beta-lactamase type 2 (Klebsiella pneumoniae) (UniProt C7C422); assay: qHTS to identify inhibitors of the New Delhi Metallo-beta-lactamase (NDM): assay validation screen against the NCATS LOPAC Collection (AID 1794843);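 further: nitrocefin turnover by NDM-1 measured as 485 nm absorbance at plateau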
Chain of Metallo-beta-lactamase type 2 (Klebsiella pneumoniae) (C7C422 whole entry, looked up): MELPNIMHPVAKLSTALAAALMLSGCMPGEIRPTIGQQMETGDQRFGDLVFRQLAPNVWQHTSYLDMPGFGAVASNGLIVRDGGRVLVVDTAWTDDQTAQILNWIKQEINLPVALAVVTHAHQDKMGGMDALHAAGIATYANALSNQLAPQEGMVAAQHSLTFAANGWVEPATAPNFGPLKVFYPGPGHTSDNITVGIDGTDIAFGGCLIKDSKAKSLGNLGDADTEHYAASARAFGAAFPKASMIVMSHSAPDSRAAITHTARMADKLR
Procedure, shortened: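 NDM-1 at 2 nM final in 50 mM HEPES pH 7.0 with 1 uM ZnSO4 and 0.01% Tween20 was preincubated with library compounds in DMSO. Nitrocefin (50 uM stock) was then added, and absorbance at 485 nm was read at the kinetic plateau.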

In the case of COC(=O)Nc1nc2ccc(C(=O)c3cccs3)cc2[nH]1, the Potency [1] is reported as “inactive”, the Potency [2] is reported as “inactive” and the Potency [3] is reported as “inactive”.

For CC1(C)O[C@H]2CC(=O)OC[C@]23[C@H]2CC[C@@]4(C)[C@H](c5ccoc5)OC(=O)[C@H]5O[C@]54[C@]2(C)C(=O)C[C@@H]13, the Potency [4] was “inactive”, the Potency [3] was “inactive” and the Potency [5] was “inactive”. The outcome [6] was “inactive” and the outcome [7] was “inactive”.

In the case of CC(C)(Oc1ccc(C2CC2(Cl)Cl)cc1)C(=O)O (stereo unspecified), the Potency [4] is reported as “inactive”, the Potency [3] is reported as “inactive” and the Potency [5] is reported as “inactive”.

In the case of OCCN1CCN(CCCN2c3ccccc3Sc3ccc(C(F)(F)F)cc32)CC1, the Potency [1] is reported as “inactive”, the Potency [2] is reported as 44.1 µM (active) and the activity [8] is reported as -1.96%. The Potency [9] was 0.0306 µM (active), the activity [10] was -64.7% and the activity [11] was -1.22%. The Potency [12] was “inactive”, the outcome [13] was “inactive” and the Potency [3] was “inactive”. For the same compound, the Potency [5] was “inactive”.

With COc1ccccc1OCC(O)CN1CCN(CC(=O)Nc2c(C)cccc2C)CC1 (stereo unspecified) the Potency [4] was “inactive”, the Potency [3] was “inactive” and the Potency [5] was “inactive”.

In the case of CN1CCN(C2=Nc3cc(Cl)ccc3Nc3ccccc32)CC1, the outcome [13] is reported as “inactive”, the Potency [3] is reported as “inactive” and the Potency [5] is reported as “inactive”.

In the case of CCN1CCCC1CNC(=O)c1cc(S(=O)(=O)CC)c(N)cc1OC (stereo unspecified), the outcome [13] is reported as “inactive” and the Potency [3] is reported as “inactive”.

For COc1cc2nc(N3CCN(C(=O)c4ccco4)CC3)nc(N)c2cc1OC, the outcome [13] was “inactive” and the Potency [5] was “inactive”.

For Nc1c2c(nc3ccccc13)CCCC2, the outcome [13] was “inactive”, the Potency [3] was “inactive” and the Potency [5] was “inactive”.

In the case of COc1ccc2[nH]cc(CCNC(C)=O)c2c1, the outcome [13] is reported as “inactive”, the Potency [3] is reported as “inactive” and the Potency [5] is reported as “inactive”.

With O=C1N(c2ccccc2)c2ccccc2C1(Cc1ccncc1)Cc1ccncc1 the outcome [13] was “inactive” and the Potency [3] was “inactive”.

With CCCNCC(O)COc1ccccc1C(=O)CCc1ccccc1 (stereo unspecified) the outcome [13] was “inactive” and the Potency [3] was “inactive”.

For CC(C)C(=O)Nc1ccc([N+](=O)[O-])c(C(F)(F)F)c1, the Potency [3] was “inactive”.

With Clc1ccc2nsnc2c1NC1=NCCN1 the outcome [13] was “inactive” and the Potency [3] was “inactive”.

In the case of Cc1cc(C(C)(C)C)c(O)c(C)c1CC1=NCCN1, the outcome [13] is reported as “inactive”, the Potency [3] is reported as “inactive” and the Potency [5] is reported as “inactive”. The outcome [6] was “inactive”.

For O=c1c(-c2ccc(O)cc2)coc2cc(O)cc(O)c12, the outcome [13] was “inactive”, the Potency [3] was “inactive” and the Potency [5] was “inactive”.

In the case of COc1cc2c(c(OC)c1OC)-c1ccc(OC)c(=O)cc1[C@@H](NC(C)=O)CC2, the outcome [13] is reported as “inactive”, the Potency [3] is reported as “inactive” and the Potency [5] is reported as “inactive”.

For CCCCc1oc2ccccc2c1C(=O)c1cc(I)c(OCCN(CC)CC)c(I)c1, the Potency [3] was “inactive”.

In the case of Cn1cnc2c1c(=O)[nH]c(=O)n2C, the outcome [13] is reported as “inactive”, the Potency [3] is reported as “inactive” and the Potency [5] is reported as “inactive”.

In the case of CS(=O)(=O)Nc1ccc([N+](=O)[O-])cc1Oc1ccccc1, the outcome [13] is reported as “inactive”, the Potency [3] is reported as “inactive” and the Potency [5] is reported as “inactive”.

In the case of COc1ccccc1N1CCN(CC(O)COc2cccc3ccccc23)CC1 (stereo unspecified), the outcome [13] is reported as “inactive” and the Potency [3] is reported as “inactive”.

In the case of NCCCCCC(=O)O, the outcome [13] is reported as “inactive”, the Potency [3] is reported as “inactive” and the Potency [5] is reported as “inactive”.

For CN(Cc1cnc2nc(N)nc(N)c2n1)c1ccc(C(=O)N[C@@H](CCC(=O)O)C(=O)O)cc1, the outcome [13] was “inactive”, the Potency [3] was “inactive” and the Potency [5] was “inactive”.

In the case of CC#C[C@]1(O)CC[C@H]2[C@@H]3CCC4=CC(=O)CCC4=C3[C@@H](c3ccc(N(C)C)cc3)C[C@@]21C, the Potency [3] is reported as “inactive”.

For CN(C)CCOC(c1ccccc1)c1ccccc1, the Potency [3] was “inactive”.

In the case of COc1nc(C)nc(Cl)c1NC1=NCCN1, the outcome [13] is reported as “inactive” and the Potency [3] is reported as “inactive”.

In the case of CCC1(C)CC(=O)NC1=O (stereo unspecified), the outcome [13] is reported as “inactive”, the Potency [3] is reported as “inactive” and the Potency [5] is reported as “inactive”.

For CCOC(=O)c1ncn2c1CN(C)C(=O)c1cc(F)ccc1-2, the outcome [13] was “inactive”, the Potency [3] was “inactive” and the Potency [5] was “inactive”.

With CCc1cccc2c3c([nH]c12)C(CC)(CC(=O)O)OCC3 (stereo unspecified) the Potency [3] was “inactive”.

In the case of CN(C)c1nc(N(C)C)nc(N(C)C)n1, the outcome [13] is reported as “inactive”, the Potency [3] is reported as “inactive” and the Potency [5] is reported as “inactive”.

For NC(CO)C(=O)NNCc1ccc(O)c(O)c1O (stereo unspecified), the outcome [13] was “inactive”, the Potency [3] was “inactive” and the Potency [5] was “inactive”.

With COc1ccccc1OCCNCC(O)COc1cccc2[nH]c3ccccc3c12 (stereo unspecified) the outcome [13] was “inactive”, the Potency [3] was “inactive” and the Potency [5] was “inactive”.

For CC(C)NCC(O)c1ccc(O)c(O)c1 (stereo unspecified), the outcome [13] was “inactive”, the Potency [3] was “inactive” and the Potency [5] was “inactive”.

With CC(CCc1ccc(O)cc1)NCCc1ccc(O)c(O)c1 (stereo unspecified) the Potency [3] was “inactive”.

For O=C(c1ccc(F)cc1)C1CCN(CCn2c(=O)[nH]c3ccccc3c2=O)CC1, the outcome [13] was “inactive”, the Potency [3] was “inactive” and the outcome [6] was “inactive”. For the same compound, the outcome [7] was “inactive”.

With CC(COc1ccccc1)N(CCCl)Cc1ccccc1 (stereo unspecified) the Potency [3] was “inactive”.

With Cc1cnc(C(=O)NCCc2ccc(S(=O)(=O)NC(=O)NC3CCCCC3)cc2)cn1 the outcome [13] was “inactive” and the Potency [3] was “inactive”.

With CC1COc2c(N3CCN(C)CC3)c(F)cc3c(=O)c(C(=O)O)cn1c23 (stereo unspecified) the outcome [13] was “inactive”, the Potency [3] was “inactive” and the Potency [5] was “inactive”.

With NCCc1cnc[nH]1 the outcome [13] was “inactive”, the Potency [3] was “inactive” and the Potency [5] was “inactive”.
